Results on 7 compounds are retold here after PubChem BioAssay (NCI).

This is part of a sample that, as a whole, favours compounds with a hit. Of some 83,000 tested, about 20% had one in any assay.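 Single-dose data. Exposure time 48 hours. Values below 10 considered active.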 Activity calls are given as the source filed them.

This experiment has as its system MDA-MB-468 breast. Put plainly: NCI-60 one-dose screen, 48 h (100 = growth as untreated, 0 = no growth, -100 = all killed). To be noted: 10 µM unless noted.
With `COc1cc(C2CC(=O)Nc3c2cc(Br)c2ccccc32)cc(Br)c1OC` (configuration not stated), the growth was 3.67% (active).

Turning to `COc1ccc(-c2ccc(-c3ccc(C(=N)N)s3)s2)cc1`, the growth was -75.9% (active).

Consider `Fc1ccc(CNc2cccc3[nH]c(C(F)(F)F)nc23)cc1`, for which the growth is 99.7% (inactive).

As to `O=[N+]([O-])/C(=C/C=C/c1ccccc1)c1ccccc1`, the growth is 2.79% (active).

In the case of `OCCSc1ccc(Cl)cc1`, the growth is 106% (inactive).

With `Cc1cc([C@@H](C)Nc2ccccc2C(=O)O)c2nc(N3CCOCC3)cc(=O)n2c1`, the growth is 9.76% (active).

Turning to `Oc1ccc(Nc2ncnc3c2sc2ncccc23)cc1`, the growth is 21.3% (inactive).
